Assay results published in PubChem BioAssay (EPA / NIEHS).
Several values for one entry are separate records, joined by “and”; a condition that tells them apart may be missing. Equal entries are not always repeated. Records with an inconclusive call do not appear. The source holds several records for some structures; these can differ, active in one and inactive in another. Activity calls are given as the source filed them. Rule for the calls, unless noted: active = hit-call score of the fitted dose curve at least 0.9, where 1 is the maximum; inactive = score below 0.9.

What was measured:
[1] = ATG_NFI_CIS: Attagene CIS-FACTORIAL HepG2 Assay for human Nuclear Factor I (NFI) (AID 2282989); settings: HepG2 cis-regulatory reporter, NFI response element transcription; actives raise or lower the signal
How it was run: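 Transient MRTU transfection of HepG2 → 24 h chemical dosing → total RNA, oligo(dT) RT → PCR, 6-FAM primer extension, HpaI cut → capillary electrophoresis. Endpoint fitted bidirectionally relative to DMSO.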

[2] = target: Myc proto-oncogene protein (Homo sapiens) (UniProt P01106); test: ATG_Myc_CIS: Attagene CIS-FACTORIAL HepG2 Assay for human Myelocytomatosis (Myc) Proto-Oncogene Transcription Factor (AID 2282990); settings: HepG2, Attagene cis-reporter transcription factor activity; actives raise or lower the signal
Myc proto-oncogene protein (Homo sapiens), sequence (P01106 whole entry, looked up): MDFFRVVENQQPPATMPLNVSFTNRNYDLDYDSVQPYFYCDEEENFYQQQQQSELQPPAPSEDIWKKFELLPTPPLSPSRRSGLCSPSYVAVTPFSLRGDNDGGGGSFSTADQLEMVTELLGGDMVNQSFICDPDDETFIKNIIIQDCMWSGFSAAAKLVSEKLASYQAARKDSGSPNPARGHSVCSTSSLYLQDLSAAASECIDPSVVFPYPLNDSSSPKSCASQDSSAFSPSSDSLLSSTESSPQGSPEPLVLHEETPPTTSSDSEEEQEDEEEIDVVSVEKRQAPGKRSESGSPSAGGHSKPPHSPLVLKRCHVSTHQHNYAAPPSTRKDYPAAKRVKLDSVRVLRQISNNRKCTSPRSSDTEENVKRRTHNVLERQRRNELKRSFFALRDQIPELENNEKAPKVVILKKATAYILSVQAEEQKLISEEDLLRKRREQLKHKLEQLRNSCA
How it was run: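 Cells of the HepG2 human liver line bear multiple cis-driven reporter transcription units. Reporter mRNA after 24 h exposure is reverse-transcribed, amplified, labelled and resolved by capillary electrophoresis, with gain- or loss-of-signal fitting relative to DMSO.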

[3] = ATG_NF_kB_CIS: Attagene CIS-FACTORIAL HepG2 Assay for human Nuclear Factor Kappa B (NF-kB) (AID 2282991); settings: HepG2 Attagene cis-factorial NF-kB reporter mRNA; actives raise or lower the signal
How it was run: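 Endpoint from a 52-component multiplexed HepG2 reporter panel: cis-regulated transcription units transiently transfected, 24 h dosing, reporter mRNA quantified by RT-PCR and capillary electrophoresis, scored as increase or decrease against DMSO.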

[4] = ATG_NRF2_ARE_CIS: Attagene CIS-FACTORIAL HepG2 Assay for human Nuclear Factor Erythroid 2 Related Factor 2 (NFR2) response to Antioxidant Response Elements (ARE) (AID 2282992); settings: HepG2 Attagene ARE/NRF2 reporter, transcription factor activity; actives raise or lower the signal;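 for AC50: reporter mRNA level measured by RT-PCR and capillary electrophoresis fluorescence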
How it was run: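 Readout: reporter mRNA quantified by RT-PCR plus FAM-labelled primer extension, HpaI digestion and capillary electrophoresis, 24 h after dosing transfected HepG2 cells. Gain or loss of signal is fitted bidirectionally against DMSO baseline.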

[5] = ATG_Oct_MLP_CIS: Attagene CIS-FACTORIAL HepG2 Assay for human Octamer-Binding Transcription Factor (Oct) (AID 2282993); settings: HepG2 Attagene cis-factorial Oct reporter, mRNA; actives raise or lower the signal
How it was run: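 Transient MRTU transfection of HepG2 → 24 h compound treatment → RNA isolation, reverse transcription, PCR → 6-FAM primer extension, HpaI digest → capillary electrophoresis. Activity fitted both directions against DMSO.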

[6] = target: Cellular tumor antigen p53 (Homo sapiens) (UniProt P04637); test: ATG_p53_CIS: Attagene CIS-FACTORIAL HepG2 Assay for human p53 Transcription Factor (AID 2282994); settings: HepG2 p53 cis-element reporter, Attagene mRNA; actives raise or lower the signal
Cellular tumor antigen p53 (Homo sapiens), sequence (P04637 whole entry, looked up): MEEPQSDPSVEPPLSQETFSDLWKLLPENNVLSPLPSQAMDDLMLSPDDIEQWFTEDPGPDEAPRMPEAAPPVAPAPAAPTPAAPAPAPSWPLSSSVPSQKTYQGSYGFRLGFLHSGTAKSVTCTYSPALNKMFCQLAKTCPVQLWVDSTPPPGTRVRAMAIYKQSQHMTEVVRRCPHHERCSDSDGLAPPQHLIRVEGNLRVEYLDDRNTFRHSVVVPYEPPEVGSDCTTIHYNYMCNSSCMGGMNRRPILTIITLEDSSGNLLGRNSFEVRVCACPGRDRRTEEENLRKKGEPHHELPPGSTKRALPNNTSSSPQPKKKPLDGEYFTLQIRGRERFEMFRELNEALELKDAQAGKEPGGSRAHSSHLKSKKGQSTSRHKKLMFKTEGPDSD
How it was run: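 Read-out: reporter mRNA by RT-PCR plus capillary electrophoresis with fluorescence detection. Human HepG2 liver cells carried transfected multi-reporter cis-element constructs, dosed 24 h. Gain or loss of signal fitted bidirectionally against DMSO control.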

[7] = BSK_3C_TissueFactor: BioMAP Diversity Plus: 3C Assay for Tissue Factor Biomarker Activity (AID 2282997); settings: BioMAP 3C HUVEC, tissue factor biomarker readout; actives raise or lower the signal
How it was run: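 In this endothelial system, HUVEC are treated for 24 h and Tissue Factor is assessed by ELISA, normalised to DMSO.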

[8] = BSK_3C_uPAR: BioMAP Diversity Plus: 3C Assay for Urokinase-type plasminogen activator receptor (uPAR) Biomarker Activity (AID 2282998); settings: BioMAP 3C HUVEC, uPAR biomarker ELISA; actives raise or lower the signal
How it was run: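 ELISA readout of uPAR on human vascular endothelium (umbilical vein primary cells), taken 24 h after chemical dosing. Increases and decreases are both fitted relative to DMSO vehicle.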

[9] = BSK_3C_VCAM1: BioMAP Diversity Plus: 3C Assay for Vascular cell adhesion molecule 1 (VCAM1) Biomarker Activity (AID 2282999); settings: BioMAP 3C HUVEC, VCAM1 ELISA, cytokine-stimulated; actives raise or lower the signal
How it was run: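 Activity fitted in both directions relative to DMSO, with ELISA measurement of the surface marker on primary HUVEC (3C) at 24 h post-treatment; parallel SRB staining (0.1% SRB, TCA-fixed, 560 nm) flagged overt cytotoxicity.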

[10] = BSK_4H_Eotaxin3: BioMAP Diversity Plus: 4H Assay for Eotaxin 3 Biomarker Activity (AID 2283000); settings: primary human endothelial cells (HUVEC); actives raise or lower the signal
How it was run: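 ELISA quantitation of CCL26 (Eotaxin-3) protein from chemically dosed human vascular endothelial cells at 24 h; increases and decreases both scored relative to DMSO-treated baseline.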

[11] = target: human Peroxisome Proliferator-activated Receptor alpha (PPARa), PPARA (gene 5465) (UniProt Q07869); test: ATG_PPARa_TRANS: Attagene TRANS-FACTORIAL HepG2 Assay for human Peroxisome Proliferator-activated Receptor alpha (PPARa) (AID 2283001; active = hit-call score of the fitted dose curve at least 0.9, where 1 is the maximum;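 for AC50: potency for gain of reporter signal over DMSO so agonist or activator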)
human Peroxisome Proliferator-activated Receptor alpha (PPARa), PPARA (gene 5465), sequence (Q07869 whole entry, looked up, the tested form may be a part): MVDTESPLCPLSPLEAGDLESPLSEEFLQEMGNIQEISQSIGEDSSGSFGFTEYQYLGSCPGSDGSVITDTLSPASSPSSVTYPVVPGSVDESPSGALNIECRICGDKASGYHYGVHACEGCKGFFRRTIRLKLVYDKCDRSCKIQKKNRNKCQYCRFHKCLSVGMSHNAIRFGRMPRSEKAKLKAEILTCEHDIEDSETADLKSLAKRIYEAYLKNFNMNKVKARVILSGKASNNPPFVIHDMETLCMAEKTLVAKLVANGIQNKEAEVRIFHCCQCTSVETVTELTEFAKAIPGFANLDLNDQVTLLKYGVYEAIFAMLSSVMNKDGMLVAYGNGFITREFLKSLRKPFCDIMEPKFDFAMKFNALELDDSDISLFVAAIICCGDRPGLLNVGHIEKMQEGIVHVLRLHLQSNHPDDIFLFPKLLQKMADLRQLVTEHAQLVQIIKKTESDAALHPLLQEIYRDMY
How it was run: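 Reporter transcripts quantified by RT-PCR plus capillary electrophoresis after 24 h treatment, fitted upward relative to DMSO. Cells: human HepG2 transiently carrying multiple GAL4-UAS reporter units driven by NR-Gal4 chimeras.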

[12] = read-out: Intercellular Adhesion Molecule 1 (ICAM1), ICAM1 (gene 3383); test: BSK_3C_ICAM1: BioMAP Diversity Plus: 3C Assay for Intercellular Adhesion Molecule 1 (ICAM1) Biomarker Activity (AID 2283003); settings: primary human endothelial cells (HUVEC); actives raise or lower the signal
How it was run: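 ELISA readout of ICAM1 in human umbilical vein endothelial cells in the 3C system, taken 24 h post-dose. Gain or loss of signal versus DMSO was fitted in both directions, with SRB total-protein staining run in parallel.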

[13] = target: human Retinoic Acid Receptor beta (RARb), RARB (gene 5915) (UniProt P10826); test: ATG_RARb_TRANS: Attagene TRANS-FACTORIAL HepG2 Assay for human Retinoic Acid Receptor beta (AID 2283004; active = hit-call score of the fitted dose curve at least 0.9, where 1 is the maximum)
human Retinoic Acid Receptor beta (RARb), RARB (gene 5915), sequence (P10826 whole entry, looked up, the tested form may be a part): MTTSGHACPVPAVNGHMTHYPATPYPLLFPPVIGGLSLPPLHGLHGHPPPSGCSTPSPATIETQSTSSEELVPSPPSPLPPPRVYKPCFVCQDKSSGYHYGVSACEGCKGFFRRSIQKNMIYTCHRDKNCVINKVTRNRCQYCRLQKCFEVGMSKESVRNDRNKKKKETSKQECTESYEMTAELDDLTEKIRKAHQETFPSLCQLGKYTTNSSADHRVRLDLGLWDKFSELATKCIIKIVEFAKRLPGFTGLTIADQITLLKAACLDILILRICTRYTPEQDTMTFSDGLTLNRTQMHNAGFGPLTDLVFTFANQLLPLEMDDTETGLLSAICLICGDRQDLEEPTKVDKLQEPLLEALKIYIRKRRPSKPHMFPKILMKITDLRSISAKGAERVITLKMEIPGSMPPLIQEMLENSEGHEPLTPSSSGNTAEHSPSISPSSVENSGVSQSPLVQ
How it was run: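 Fluorescent capillary-electrophoresis detection of GAL4-UAS reporter mRNA defines the endpoint, with induction over DMSO-treated wells scored as activity. Transiently transfected human hepatoma HepG2 cells expressing exogenous NR–Gal4 proteins are exposed to test chemicals for 24 h.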

[14] = BSK_3C_Proliferation: Cell Proliferation Assessment in the BioMAP Diversity Plus: 3C Assay (AID 2283006); settings: primary human endothelial cells (HUVEC);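 for AC50: potency may reflect either rise or fall in cell number versus DMSO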
How it was run: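 Proliferation as total protein: sulforhodamine B (0.1%) stain of TCA-fixed subconfluent human umbilical vein endothelial cells, absorbance 560 nm, 48 h after dosing. Activity fitted in both directions against DMSO baseline.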

[15] = target: Nuclear receptor subfamily 1 group I member 2 (Homo sapiens) (UniProt O75469); test: ATG_PXR_TRANS: Attagene TRANS-FACTORIAL HepG2 Assay for human Pregnane X Receptor (PXR) (AID 2283008; active = hit-call score of the fitted dose curve at least 0.9, where 1 is the maximum)
Nuclear receptor subfamily 1 group I member 2 (Homo sapiens), sequence (O75469 whole entry, looked up, the tested form may be a part): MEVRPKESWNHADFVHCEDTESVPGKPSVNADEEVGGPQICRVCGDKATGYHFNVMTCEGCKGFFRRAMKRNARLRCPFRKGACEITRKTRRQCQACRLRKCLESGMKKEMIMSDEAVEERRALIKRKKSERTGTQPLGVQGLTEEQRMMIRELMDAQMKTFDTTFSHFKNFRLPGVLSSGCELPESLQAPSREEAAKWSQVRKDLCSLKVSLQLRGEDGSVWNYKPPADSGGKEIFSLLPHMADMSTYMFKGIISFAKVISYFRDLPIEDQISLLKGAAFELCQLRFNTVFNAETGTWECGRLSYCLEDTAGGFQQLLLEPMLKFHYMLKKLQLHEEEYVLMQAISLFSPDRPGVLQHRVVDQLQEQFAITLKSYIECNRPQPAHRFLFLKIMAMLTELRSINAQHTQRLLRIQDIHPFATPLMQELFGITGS
How it was run: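 Trans-factorial format: exogenous NR-Gal4 fusion activity, not endogenous factor, in transfected human HepG2 liver cells. After 24 h dosing, RNA isolated, reverse-transcribed, amplified and resolved by capillary electrophoresis; induction scored versus DMSO.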

[16] = target: human RAR-related Orphan Receptor beta (RORb), RORB (gene 6096) (UniProt Q92753); test: ATG_RORb_TRANS: Attagene TRANS-FACTORIAL HepG2 Assay for human RAR-related Orphan Receptor beta (RORb) (AID 2283010; active = hit-call score of the fitted dose curve at least 0.9, where 1 is the maximum)
human RAR-related Orphan Receptor beta (RORb), RORB (gene 6096), sequence (Q92753 whole entry, looked up, the tested form may be a part): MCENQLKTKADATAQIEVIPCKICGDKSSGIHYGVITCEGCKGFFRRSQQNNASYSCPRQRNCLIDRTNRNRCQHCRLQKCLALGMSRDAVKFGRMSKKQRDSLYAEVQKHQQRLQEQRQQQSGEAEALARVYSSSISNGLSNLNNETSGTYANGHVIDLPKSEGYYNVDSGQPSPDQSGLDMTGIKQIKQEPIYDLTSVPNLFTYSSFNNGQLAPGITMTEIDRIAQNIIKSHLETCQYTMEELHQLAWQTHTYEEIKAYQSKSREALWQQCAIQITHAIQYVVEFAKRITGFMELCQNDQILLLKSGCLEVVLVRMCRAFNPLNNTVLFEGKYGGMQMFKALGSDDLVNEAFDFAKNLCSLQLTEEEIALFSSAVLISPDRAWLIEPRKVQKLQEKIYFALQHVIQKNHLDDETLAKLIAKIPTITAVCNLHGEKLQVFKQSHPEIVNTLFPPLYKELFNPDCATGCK
How it was run: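 Read-out is reporter mRNA induction, quantified by RT-PCR with fluorescent capillary electrophoresis, 24 h post-dose in transiently transfected HepG2 expressing exogenous NR-Gal4 chimera. Activity fitted upward versus DMSO.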

[17] = target: human Peroxisome Proliferator-activated Receptor delta (PPARd), PPARD (gene 5467) (UniProt Q03181); test: ATG_PPARd_TRANS: Attagene TRANS-FACTORIAL HepG2 Assay for human Peroxisome Proliferator-activated Receptor delta (PPARd) (AID 2283002; active = hit-call score of the fitted dose curve at least 0.9, where 1 is the maximum)
human Peroxisome Proliferator-activated Receptor delta (PPARd), PPARD (gene 5467), sequence (Q03181 whole entry, looked up): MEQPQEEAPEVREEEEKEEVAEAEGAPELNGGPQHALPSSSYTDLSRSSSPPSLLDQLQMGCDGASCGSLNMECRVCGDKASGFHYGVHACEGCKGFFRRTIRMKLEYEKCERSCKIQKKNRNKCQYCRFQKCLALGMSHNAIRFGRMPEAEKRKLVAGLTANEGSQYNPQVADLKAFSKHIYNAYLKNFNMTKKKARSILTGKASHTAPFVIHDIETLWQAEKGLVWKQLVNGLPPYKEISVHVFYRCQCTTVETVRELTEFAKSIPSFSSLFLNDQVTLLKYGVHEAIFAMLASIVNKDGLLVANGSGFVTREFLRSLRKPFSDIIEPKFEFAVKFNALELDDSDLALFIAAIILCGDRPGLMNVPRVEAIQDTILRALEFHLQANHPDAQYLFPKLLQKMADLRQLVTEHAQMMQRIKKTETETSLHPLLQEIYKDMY
How it was run: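 Cell-based TRANS reporter: HepG2, transient MRTU transfection, 24 h exposure. Readout = reporter mRNA (RT-PCR/CE, 6-FAM). Gain-of-signal fit vs DMSO control.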

[18] = target: Peroxisome proliferator-activated receptor gamma (Homo sapiens) (UniProt P37231); test: ATG_PPARg_TRANS: Attagene TRANS-FACTORIAL HepG2 Assay for human Peroxisome Proliferator-activated Receptor-gamma (PPARg) (AID 2283007; active = hit-call score of the fitted dose curve at least 0.9, where 1 is the maximum)
Peroxisome proliferator-activated receptor gamma (Homo sapiens), sequence (P37231 whole entry, looked up, the tested form may be a part): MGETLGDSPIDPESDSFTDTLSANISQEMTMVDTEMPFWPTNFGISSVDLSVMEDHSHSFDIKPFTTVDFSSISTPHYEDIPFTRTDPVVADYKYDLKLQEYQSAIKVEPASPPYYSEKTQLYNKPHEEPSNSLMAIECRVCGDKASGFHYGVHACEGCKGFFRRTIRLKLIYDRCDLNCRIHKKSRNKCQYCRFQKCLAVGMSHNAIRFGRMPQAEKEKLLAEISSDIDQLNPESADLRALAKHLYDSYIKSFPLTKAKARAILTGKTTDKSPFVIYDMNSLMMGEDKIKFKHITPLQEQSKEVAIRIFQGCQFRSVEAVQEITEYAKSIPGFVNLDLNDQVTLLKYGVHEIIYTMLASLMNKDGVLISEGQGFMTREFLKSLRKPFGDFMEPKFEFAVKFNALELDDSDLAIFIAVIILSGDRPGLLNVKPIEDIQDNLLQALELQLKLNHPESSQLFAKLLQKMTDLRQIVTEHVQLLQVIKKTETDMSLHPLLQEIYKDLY
How it was run: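 Endpoint reflects upward reporter mRNA change versus DMSO controls. Setup: transiently transfected HepG2, GAL4-UAS reporters driven by chimeric NR-Gal4, 24 h incubation, RT-PCR with capillary electrophoresis read-out.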

[19] = target: Retinoic acid receptor alpha (Homo sapiens) (UniProt P10276); test: ATG_RARa_TRANS: Attagene TRANS-FACTORIAL HepG2 Assay for human Retinoic Acid Receptor alpha (RARa) (AID 2283005; active = hit-call score of the fitted dose curve at least 0.9, where 1 is the maximum)
Retinoic acid receptor alpha (Homo sapiens), sequence (P10276 whole entry, looked up, the tested form may be a part): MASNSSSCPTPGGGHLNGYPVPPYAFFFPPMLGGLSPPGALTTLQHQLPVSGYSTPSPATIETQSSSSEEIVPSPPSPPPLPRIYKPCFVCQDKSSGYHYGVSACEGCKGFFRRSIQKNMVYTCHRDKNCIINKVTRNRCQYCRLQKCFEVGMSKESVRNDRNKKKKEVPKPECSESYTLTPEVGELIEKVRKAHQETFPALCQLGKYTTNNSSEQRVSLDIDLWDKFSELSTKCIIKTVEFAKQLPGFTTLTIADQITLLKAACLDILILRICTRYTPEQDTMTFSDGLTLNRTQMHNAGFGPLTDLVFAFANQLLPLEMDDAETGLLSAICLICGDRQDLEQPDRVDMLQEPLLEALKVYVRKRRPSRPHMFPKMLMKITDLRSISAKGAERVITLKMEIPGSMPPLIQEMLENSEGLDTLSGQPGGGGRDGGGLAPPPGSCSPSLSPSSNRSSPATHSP
How it was run: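 Reporter transcripts, measured by RT-PCR with fluorescent labeling and capillary electrophoresis after 24 h dosing, reflect activity of an exogenous human RARa–GAL4 fusion in transiently transfected HepG2. Fitted for increase relative to DMSO.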

[20] = target: human Retinoic Acid Receptor gamma (RARg), RARG (gene 5916) (UniProt P13631); test: ATG_RARg_TRANS: Attagene TRANS-FACTORIAL HepG2 Assay for human Retinoic Acid Receptor gamma (RARg) (AID 2283009; active = hit-call score of the fitted dose curve at least 0.9, where 1 is the maximum)
human Retinoic Acid Receptor gamma (RARg), RARG (gene 5916), sequence (P13631 whole entry, looked up, the tested form may be a part): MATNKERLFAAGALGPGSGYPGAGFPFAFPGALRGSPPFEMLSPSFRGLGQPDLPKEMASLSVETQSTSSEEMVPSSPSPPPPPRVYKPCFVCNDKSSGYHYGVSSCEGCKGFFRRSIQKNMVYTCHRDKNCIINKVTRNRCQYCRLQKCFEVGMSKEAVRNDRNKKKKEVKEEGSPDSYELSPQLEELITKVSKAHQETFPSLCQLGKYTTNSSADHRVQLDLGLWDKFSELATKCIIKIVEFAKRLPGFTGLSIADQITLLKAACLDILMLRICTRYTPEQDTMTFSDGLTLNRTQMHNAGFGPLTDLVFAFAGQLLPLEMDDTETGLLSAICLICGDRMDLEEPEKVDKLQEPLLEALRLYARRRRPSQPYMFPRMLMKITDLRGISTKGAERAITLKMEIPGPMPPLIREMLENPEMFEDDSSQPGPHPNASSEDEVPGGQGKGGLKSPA
How it was run: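 Transactivation of exogenous RARg-Gal4 fusion measured as reporter transcript induction after 24 h in transfected HepG2 cells. RNA reverse-transcribed, amplified, fluorescently labeled and resolved by capillary electrophoresis; increase relative to DMSO.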

Measured: AC50

c1ccc2ccccc2c1
not listed: [17] | [18] | [19] | [20]
inactive: all other assays above

O=C=NCCCCCCN=C=O
not listed: [11] | [13] | [19] | [20]
inactive: all other assays above

CCCCCc1ccc(N)cc1
inactive: [1] | [2] | [3] | [5] | [6] | [7] | [8] | [9] | [11] | [17] | [18] | [15]
active: [3] 20.2 µM | [6] 6.21 µM and 6.72 µM | [10] 14 µM | [14] 6.3 µM | [18] 100 µM and 34 µM

CCCCCCCCOc1ccc(C(=O)c2ccccc2)c(O)c1
active: [7] 13.2 µM | [14] 30.1 µM
not listed: [12]
inactive: all other assays above

Cc1cc2c(cc1C(F)(F)F)N(C(=O)Nc1ccc(Oc3cccnc3C)nc1)CC2
active: [7] 0.623 µM | [14] 9.22 µM
not listed: [11] | [16] | [19]
inactive: all other assays above

NCc1cccc(C2CCN(C(=O)c3ccc(C#Cc4ccccc4F)o3)CC2)c1
inactive: [1] | [2] | [6] | [17]
active: [3] 18.3 µM | [4] 1.76 µM | [5] 15.5 µM | [7] 15.6 µM | [8] 7.38 µM | [9] 15.8 µM | [10] 15.8 µM | [11] 0.909 µM | [14] 8.67 µM | [18] 1.33 µM | [15] 8.45 µM

Cc1c2ccccc2c(C)c2c1ccc1ccccc12
active: [2] 64.1 µM | [4] 12.4 µM | [8] 15.2 µM | [9] 20 µM | [10] 28.6 µM | [11] 148 µM | [17] 100 µM | [14] 10.4 µM | [18] 24.1 µM | [15] 2.57 µM
inactive: [1] | [3] | [5] | [6] | [7] | [12] | [19] | [20]

CCCCOC(=O)c1ccc(O)cc1
inactive: [1] | [2] | [4] | [5] | [6] | [9] | [10] | [11] | [17] | [12] | [14] | [18] | [15] | [20]
active: [1] 100 µM | [2] 100 µM | [4] 100 µM and 26.2 µM | [5] 116 µM | [7] 7.85 µM | [18] 39.9 µM and 54 µM and 27.3 µM

O=C1c2ccccc2C(=O)N1CCc1noc(-c2ccc(CN3CCCCCC3)s2)n1
active: [4] 23.1 µM | [15] 2.72 µM
not listed: [11] | [12] | [13] | [16] | [19] | [20]
inactive: all other assays above

CC(C)(c1cc(Br)c(O)c(Br)c1)c1cc(Br)c(O)c(Br)c1
active: [1] 57.6 µM and 54.7 µM | [2] 38.2 µM | [4] 55.9 µM and 57.6 µM | [5] 47 µM and 40.3 µM | [6] 22.9 µM | [7] 31.1 µM | [8] 31.6 µM | [9] 32.1 µM | [10] 30.1 µM | [12] 36 µM | [14] 28 µM | [15] 6.78 µM and 10.5 µM
inactive: [2] | [3] | [6] | [13] | [19] | [20]

CCCCCCCC[Si](OCC)(OCC)OCC
inactive: [1] | [2] | [3] | [5] | [6] | [7] | [17] | [13] | [19] | [18] | [20] | [16]
active: [1] 155 µM | [6] 78.4 µM | [9] 18.9 µM | [10] 30.9 µM | [14] 18.4 µM

CCCCCCCCCC(=O)O
inactive: [1] | [2] | [3] | [4] | [5] | [6] | [7] | [8] | [9] | [10] | [12] | [14] | [15] | [20] | [16]
active: [3] 104 µM | [11] 29.1 µM | [18] 29.2 µM and 12.3 µM
